# Bioassay records from PubChem.
# Compounds with a hit are over-represented: about 3.5% of the library has one in this group of screens.
# GPR151 activ = activators of human GPR151, primary screen, cell-based, PathHunter beta-arrestin, luminescence | activation, % at 11.2 µM | PathHunter beta-arrestin GPR151 cells | 650,000 compounds, 1% hits | G-protein coupled receptor 151 (Homo sapiens), Q8TDV0; in the data active = activation above about 4.9%;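 also: 0% = median of compound wells and 100% = cells with positive control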
# Target sequence (Q8TDV0 whole entry, looked up): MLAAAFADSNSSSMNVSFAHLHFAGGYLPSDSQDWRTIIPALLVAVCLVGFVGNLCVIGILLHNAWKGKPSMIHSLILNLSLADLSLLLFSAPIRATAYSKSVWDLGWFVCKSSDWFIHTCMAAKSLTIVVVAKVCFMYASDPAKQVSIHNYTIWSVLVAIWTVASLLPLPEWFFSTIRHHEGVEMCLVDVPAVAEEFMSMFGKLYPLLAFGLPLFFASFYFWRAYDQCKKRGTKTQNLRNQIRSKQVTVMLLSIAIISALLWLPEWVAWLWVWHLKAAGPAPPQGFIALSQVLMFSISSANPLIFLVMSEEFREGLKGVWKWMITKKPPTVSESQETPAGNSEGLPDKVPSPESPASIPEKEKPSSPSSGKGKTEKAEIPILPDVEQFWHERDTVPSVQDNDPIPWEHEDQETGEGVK
# MITF inh = MITF inhibitors, primary screen, biochemical, AlphaScreen, human. Microphthalmia-associated transcription factor (Homo sapiens), O75030. AlphaScreen MITF homodimerization, bead proximity signal. inhibition, % at 2.6 µM. 650,000 compounds, 0.91% hits; in the data active = inhibition above about 50%;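 also: 0% = vehicle wells with protein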
# FBW7 act = FBW7 E3 ligase activators, primary screen, biochemical, AlphaScreen, human. 650,000 compounds, 0.13% hits. F-box/WD repeat-containing protein 7 (Homo sapiens), Q969H0. AlphaScreen FBW7–phospho-cyclin E peptide binding, activator screen. normalized activity (activation), % at 26.1 µM; in the data active = normalized activity above about 1.9%;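 also: purified mutant Fbw7 with reduced substrate affinity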
# TEAD-YAP block = TEAD-YAP interaction inhibition, primary screen, TEAD-YAP interaction inhibitor project, luminescence, HEK-TIYL cells. inhibition, % at 9.12 µM. TEAD-Gal4/YAP UAS-luciferase luminescence. 640,000 compounds, 1.4% hits; in the data active = inhibition above about 32%;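 also: 0% = median of test compound wells and 100% = reference inhibitor wells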
# GPR151 conf act = GPR151 activators, triplicate retest, confirmation, cell-based, PathHunter beta-arrestin, luminescence; shares compounds with GPR151 activ; 6,700 tested, under 10 active; GPR151 PathHunter beta-arrestin cells, 90 min; % of EA-reagent control over plate median; activation, % at 11.2 µM;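 active = mean percent activation across replicates above the confirmation screen cutoff of 4.91%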
# GPR119 ag = GPR119 activators in beta-arrestin cells, counter-screen for GPR151 activator project, cell-based, PathHunter beta-arrestin, luminescence, triplicate | activation, % at 11.2 µM | 6,700 compounds, 0.3% hits | 90 min; 0 = compound-well median, 100 = enzyme-acceptor control | shares compounds with GPR151 activ | AID 1508611, 2020;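 active = mean percent activation in the counterscreen above 29.09%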;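 also: counterscreen on off-target GPR119 to flag nonselective hits from the GPR151 activator screen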
# * = called active by the depositor; · = no result shown; ! = a repeat was not active.
SMILES,GPR151 activ,MITF inh,FBW7 act,TEAD-YAP block,GPR151 conf act,GPR119 ag
CC(C)C(NC(=O)c1ccoc1)c1nnc2n1CCN(C(=O)c1ccnc(Cl)c1)CC2 (stereo not drawn),-0.5,9.2,0.7,1.0,·,·
COc1ccccc1-n1cnnc1SCC(=O)c1ccc(Cl)s1,2.1,-0.2,-0.1,-4.2,·,·
O=C(NCc1ccc(N2CCCC2=O)cc1)c1cn(Cc2ccccc2)nn1,7.4*,9.2,0.0,-1.3,0.7,6.7
Cc1ccc(C(=O)O)cc1N1C(=O)c2ccc(Oc3ccc([N+](=O)[O-])cc3)cc2C1=O,6.8*,-10.6,0.3,0.3,0.3,1.6
CCn1c(CCNC(=O)Nc2ccc(Cl)c(C(F)(F)F)c2)nnc1SC,-0.5,8.0,0.0,7.4,·,·
CC12CN(C(=O)c3ccccc3)CC(c3ccccc3)(CN(C(=O)c3ccccc3)C1)C2=O,0.7,-13.4,0.0,11.8,·,·
CCN(CC(=O)Nc1ccc(C(N)=O)cc1)CC(=O)Nc1ccccc1C(F)(F)F,-0.6,-0.2,-0.1,17.9,·,·
COc1ccc(OC)c(C(=O)CC2(O)C(=O)Nc3ccc(Br)cc32)c1 (stereo not drawn),5.8*,-2.9,-0.2,-16.6,0.5,-5.5
COCCNC(=O)c1cn(C2CCCCC2)c(=O)c2c1c1ccccc1n2C,-0.9,9.3,0.1,11.1,·,·
CCCC(=O)NC(c1ccco1)c1c(O)ccc2ccccc12 (stereo not drawn),-1.2,10.8,-0.1,1.2,·,·
CC(=O)NC(=S)NNC(=O)c1ccccc1I,-1.2,2.7,-0.5,-1.4,·,·
COC(=O)c1ccc(NC2=C(N3CCCC3)C(=O)c3ccccc3C2=O)cc1,4.1,-8.6,0.0,-14.7,·,·
O=C(Nc1ccc(Cl)cn1)c1ccc(Cl)cc1Cl,7.0*,14.0,0.2,15.2,-0.3,-11.5
O=C(N/N=C/c1ccccc1O)c1cc(-c2ccc(Br)cc2)n[nH]1,5.5*,16.1,-0.1,2.2,0.8,-4.8
CCOC(=O)C(=O)Nc1ccc2nc3n(c(=O)c2c1)CCCCC3,5.4*,-22.2,0.3,2.0,0.0,-6.5
Cc1ccc(-n2ncc3c(NCc4cccnc4)ncnc32)c(C)c1,8.5*,5.7,0.1,2.3,-0.7,-3.2
COc1cc(NC(=O)Cc2ccc(F)cc2)c(OC)cc1Cl,5.0*,2.2,0.8,-4.8,0.3,-4.9
COC(=O)CSC1=C(C#N)C(c2ccccc2)C(C(=O)Nc2ccccc2)=C(C)N1 (stereo not drawn),5.7*,-5.4,0.0,-8.1,-0.7,-3.7
COc1ccccc1CNC(=O)CSc1cc(C)[nH]c(=O)n1,12.0*,-16.7,0.1,1.2,0.2,7.4
CCN(CC)C(=O)c1sc(NC(=O)c2c(-c3ccccc3Cl)noc2C)c(C(=O)OC)c1C,-0.4,-0.3,0.0,-6.2,·,·
COc1cc(C#N)c(NC(=S)N2CCCC2)cc1OC,5.4*,6.7,0.1,-1.1,-1.0,-2.8
OC(CNC1CCCC1)COc1ccc(OCC(O)CNC2CCCC2)cc1 (stereo not drawn),3.0,5.1,-0.1,8.5,·,·
CN1CCN(CC(=O)Nc2ccc3c(c2)CCC3)CC1,0.9,29.9,0.0,-14.4,·,·
O=C(Cc1ccc(F)cc1)NCc1ccccc1,5.2*,3.9,-0.1,-5.4,-0.5,4.2
CCOC(=O)C1=C(C)NC2=C(C(=O)C(C(=O)OCC)C(c3cccc(OC)c3)C2)C1c1cccs1 (stereo not drawn),0.0,2.6,0.0,-6.7,·,·
SMILES,GPR151 activ,MITF inh,FBW7 act,TEAD-YAP block,GPR151 conf act,GPR119 ag
COc1ccc(NC(=O)Cc2ccccc2[N+](=O)[O-])cc1OC,6.5*,5.1,0.5,-24.3,0.5,8.3
CCc1cccc(NC(=O)CN(C2=NC3CS(=O)(=O)CC3S2)c2cccc(C)c2)c1 (stereo not drawn),12.7*,-0.3,-0.7,7.3,1.1,-16.3
CCOC(=O)CC(=O)N1CCN(Cc2ccco2)CC1C(=O)NCc1ccccc1 (stereo not drawn),1.4,8.1,0.1,-7.8,·,·
O=S(=O)(c1ccc(F)cc1)N1CCN(C2CCCC2)CC1,2.8,37.4,0.0,-1.9,·,·
Cc1ccccc1CN1CCNC(=O)C1CC(=O)NC(C)(C)CO (stereo not drawn),-0.8,-7.7,0.1,-3.4,·,·
CN(C)c1cccc(Nc2cc(Nc3ccc(N4CCOCC4)cc3)ncn2)c1,5.2*,0.8,-0.2,-8.5,-0.1,17.7
Cc1ccc(S(=O)(=O)N2CCOCC2)c(C)c1N1CCCC1=O,-0.7,6.7,0.0,4.9,·,·
COc1ccc(/C(C)=N\NC(=O)COc2ccc(C)cc2[N+](=O)[O-])cc1OC,7.4*,1.1,0.0,-2.6,0.0,0.9
CN(CCc1ccccn1)C1CC(=O)N(c2ccccc2)C1=O (stereo not drawn),-0.8,-19.2,-0.1,-10.5,·,·
COC(=O)c1ccc(/C=C(\C#N)C(=O)NCc2ccco2)cc1,-1.3,5.0,0.0,-12.2,·,·
CCOc1ccc(S(=O)(=O)NC2CCCCC2)cc1,5.3*,12.4,0.2,3.8,-0.8,-5.7
CCN=C1SC(CC(=O)Nc2sc(C)c(C)c2C(=O)OC)C(=O)N1CC (stereo not drawn),6.0*!,-9.6,-0.2,2.9,2.2,7.0
Cc1ccccc1OCC(=O)NNC(=O)C(C)N1C(=O)c2ccccc2C1=O (stereo not drawn),0.9,7.0,-0.1,-1.8,·,·
COc1cccc(/C=C2/SC(N)=NC2=O)c1OC,1.0,-9.8,0.1,-8.3,·,·
CCN(CC)CCCCNc1ncc2cc(-c3cc(OC)cc(OC)c3)c(NC(=O)NC(C)(C)C)nc2n1,5.3*,4.7,·,·,-0.8,4.5
O=C(NCCCN1CCCCCC1)C(c1ccccc1)C1CCCCC1 (stereo not drawn),5.3*,-8.8,-0.2,·,-0.2,0.8
COc1cc(/C=N/NC(=O)CNC(=O)c2cc(OC)c(OC)c(OC)c2)ccc1O,1.9,-1.5,0.1,2.6,·,·
Cc1ccc(S(=O)(=O)Nc2ccc3oc4c(c3c2)C(=O)CCC4)cc1,-0.2,0.5,-0.3,-3.6,·,·
O=C(NCCc1ccccc1)C1CC(=O)N(c2ccc(Br)cc2)C1 (stereo not drawn),5.5*,13.0,0.2,1.1,0.8,-6.6
CCC(C)NC(=O)c1ccc2nc(NC(=O)c3cc([N+](=O)[O-])cc([N+](=O)[O-])c3)sc2c1 (stereo not drawn),0.9,0.7,0.1,9.2,·,·
CC(C)CC(N=Cc1c(O)c2ccccc2oc1=O)C(=O)O (stereo not drawn),5.5*,-4.7,0.0,-5.9,-0.4,10.7
Cc1cnc(NCc2ccc3c(c2)OCO3)nc1NCCCN1CCCC1=O,5.6*,5.6,0.5,-5.2,0.7,2.5
